The entries come from a sample that favours hits as a whole.
PD-1 reverse act: activators reversing PD-1 mediated T-cell inhibition. primary human CD4 T cells, PD-L1 beads, CellTiter-Glo 96 h. activation, % (concentration not given with the values). 29,000 tested, under 10 active; call rule not given here;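 also: 0% = median vehicle wells and 100% = positive control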
NOMO-1 viab: STK33 inhibitor candidate reducing NOMO-1 cell viability; hit rate 7.5% among 37,000; inhibition, % (no concentration beside the values); AID 2330; NOMO-1 AML viability, CellTiter-Glo luminescence, 72 h; in the data active = inhibition above about 80%
STK33 inh: blocks human STK33 kinase activity. Q9BYT3. ADP-Glo luminescence, MBP substrate. inhibition, % at 12.5 µM. hit rate 0.44% among 27,000. AID 2322; in the data active = inhibition above about 20%
Target sequence (Q9BYT3 whole entry, looked up): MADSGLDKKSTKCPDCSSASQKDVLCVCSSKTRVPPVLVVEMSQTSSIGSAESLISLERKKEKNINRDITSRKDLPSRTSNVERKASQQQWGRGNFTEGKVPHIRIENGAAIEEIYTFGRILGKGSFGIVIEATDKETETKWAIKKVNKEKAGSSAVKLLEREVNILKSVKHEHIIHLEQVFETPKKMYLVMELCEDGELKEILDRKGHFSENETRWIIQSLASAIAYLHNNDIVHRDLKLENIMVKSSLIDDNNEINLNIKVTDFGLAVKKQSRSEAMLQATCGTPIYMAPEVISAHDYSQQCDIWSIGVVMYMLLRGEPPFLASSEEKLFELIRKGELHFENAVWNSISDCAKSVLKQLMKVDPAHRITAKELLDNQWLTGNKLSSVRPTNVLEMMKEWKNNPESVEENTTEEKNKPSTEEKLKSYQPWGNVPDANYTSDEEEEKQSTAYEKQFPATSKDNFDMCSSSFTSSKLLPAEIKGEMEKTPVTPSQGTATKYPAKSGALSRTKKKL
Starred values were filed as active, the others as inactive; ? = inconclusive; nt = no result given.

SMILES	PD-1 reverse act	NOMO-1 viab	STK33 inh
C[C@@H]1CN([C@@H](C)CO)C(=O)c2cc(NC(=O)Nc3ccc(F)cc3)ccc2O[C@@H]1CN(C)S(=O)(=O)c1cccs1	0	14	1
C[C@@H]1CN([C@H](C)CO)C(=O)c2cccc(NS(=O)(=O)c3ccccc3)c2O[C@H]1CN(C)Cc1ccc(C(=O)Nc2ccccc2N)cc1	1	58	nt
C[C@H](CO)N1C[C@H](C)[C@H](CN(C)Cc2ccc(Cl)c(Cl)c2)Oc2c(NS(=O)(=O)c3ccc(F)cc3)cccc2C1=O	-3	91*	nt
CCC(C)C(=O)OCC1(c2ccc(C)cc2OC(=O)C(C)C)CO1 (stereo not given)	-9	118*	-5
CCOC(=O)c1cc(C#N)c(Sc2ccc(C)cc2)nc1C(F)(F)F	-3	?	nt
COc1ccc(NC(=O)Nc2ccc3c(c2)C(=O)N([C@@H](C)CO)C[C@@H](C)[C@H](CN(C)Cc2ccc(-c4ccccc4)cc2)O3)cc1	-2	97*	0
CN(C)Cc1ccc(C(=O)Oc2ccc(C(C)(C)C)cc2)cc1	-2	115*	nt
COc1ccc(C(C)NC(=O)c2cc(-c3ccccn3)nc3ccc(Cl)cc23)cc1OC (stereo not given)	nt	56	-2
C[C@H](CO)N1C[C@H](C)[C@H](CN(C)Cc2ccc(C(F)(F)F)cc2)Oc2ccc(NS(=O)(=O)c3ccc(F)cc3)cc2C1=O	0	1	4
CC(=O)Nc1ccc(OCC(O)Cn2nc(C)cc2C)cc1 (stereo not given)	2	-3	0
CCCC1C2C(=O)N(c3ccccc3)C(=O)C2ON1c1ccc(Cl)c(Cl)c1 (stereo not given)	1	7	-2
COc1ccc(S(=O)(=O)N(C)CC(=O)Nc2cc(Cl)cc(Cl)c2)cc1	3	24	-3
COc1ccc2cc1Oc1ccc(cc1)C[C@H]1c3cc(c(OC)cc3CCN1C)Oc1c(OC)c(OC)cc3c1[C@H](C2)N(C)CC3	nt	121*	-2
COc1ccccc1C1CCN(Cc2cccc3ccccc23)CC1	-7	100*	0
Cc1ccccc1NC(=O)CCc1nc(-c2ccccc2F)no1	0	24	-2
CCn1c(SCC(=O)Nc2ccc(F)c(F)c2)nnc1-c1ccncc1	1	10	3
C[C@@H]1CN([C@H](C)CO)C(=O)c2cc(NS(=O)(=O)c3ccc(F)cc3)ccc2O[C@H]1CN(C)Cc1ccc(-c2ccccc2)cc1	2	97*	2
C[C@@H]1CN([C@H](C)CO)C(=O)c2cccc(NC(=O)NC3CCCCC3)c2O[C@H]1CN(C)CC1CCCCC1	-5	104*	nt
CC(C)=CCOc1cc2oc(=O)ccc2cc1O	nt	109*	7
O=C(CN1C(=O)C2C3C=CC(C4CC34)C2C1=O)Nc1ccc(Oc2ccccc2)cc1 (stereo not given)	-2	27	0
C[C@@H]1CN([C@H](C)CO)C(=O)c2cccc(NC(=O)c3ccc(-c4nccs4)cc3)c2O[C@H]1CN(C)Cc1ccc(C(F)(F)F)cc1	nt	84*	nt
C/S(=N\S(=O)(=O)c1ccc(Cl)cc1)c1ccccc1 (stereo not given)	0	-16	nt
C[C@@H]1CN([C@H](C)CO)C(=O)Cc2cc(NC(=O)Nc3cccc4ccccc34)ccc2O[C@@H]1CN(C)CC1CCCCC1	-3	87*	-1
CC1=C(C(=O)OCc2ccccc2)C(c2ccoc2)C(C#N)=C(N)S1 (stereo not given)	0	58	nt
COC(=O)C1=C(C)Nc2ncnn2C1c1cccc(OC)c1OCc1ccccc1 (stereo not given)	nt	8	-3
C[C@@H]1CN([C@H](C)CO)C(=O)Cc2cc(NC(=O)Cc3cn(C)c4ccccc34)ccc2O[C@H]1CN(C)Cc1ccc(-c2ccccc2)cc1	-3	?	nt
C[C@H](CO)N1C[C@H](C)[C@H](CN(C)Cc2ccc(Cl)c(Cl)c2)Oc2c(NC(=O)Nc3ccc(C(F)(F)F)cc3)cccc2C1=O	-1	94*	nt
C[C@H]1CN([C@@H](C)CO)C(=O)c2cccc(NS(=O)(=O)c3ccc(Cl)cc3)c2O[C@H]1CN(C)Cc1ccc(C(=O)Nc2ccccc2N)cc1	-1	118*	nt
C[C@H]1CN([C@@H](C)CO)C(=O)c2cccc(NC(=O)c3nc4ccccc4s3)c2O[C@@H]1CN(C)Cc1ccc(C(F)(F)F)cc1	nt	69	nt
COc1ccccc1CCNC(=O)c1cc(-c2ccccn2)nc2ccc(Br)cc12	-1	25	3

Compound activity: PubChem, Broad Institute
